High-throughput results as filed in PubChem.
A selection: hits, their analogues and other compounds. The true share with any hit is near 3%.
TWEAK Fn14 block: inhibitors of TWEAK-Fn14 signaling, primary screen, luciferase reporter cells, uHTS; TWEAK-stimulated Fn14 reporter cells, luciferase luminescence, 8 h; inhibition, % at 10 µM; 360,000 compounds, 2% hits; AID 1159606, 2016; in the data active = inhibition above about 50%
TROY NFkB inh: inhibitors of TROY-driven NF-kB signaling, primary screen, Q293 LMP1-TROYcd cells, NF-kB luciferase, uHTS | inhibition, % at 10 µM | 360,000 compounds, 0.98% hits | Q293 LMP1-TROYcd NF-kB luciferase reporter, 4 h | AID 1347056, 2019;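 active = compounds whose plate-normalised and pattern-corrected inhibition of the luciferase reporter signal at the single screening dose is 50% or more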
LGR2 antag: inhibitors of bursicon-induced LGR2 CRE-luciferase signal, primary screen, cell-based, HEK293, CRE-luciferase reporter, bursicon stimulation; Drosophila bursicon receptor LGR2 (rickets); bursicon-stimulated, 4 h; inhibition, % at 9.99 µM; 380,000 compounds, 0.35% hits;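 active = drop in luminescence signal, shown as inhibition above about 50% in the replicate tests, limit read from the data, passing the limit was not always enough; inconclusive = probably only some replicates passing the limit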;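 also: agonist challenge used bursicon conditioned medium at about half maximal strength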
MITF TRPM1 inh: inhibitors of MITF-dependent TRPM1 promoter reporter, primary screen, cell-based, SK-MEL-5, single point, luciferase. SK-MEL-5 TRPM1 promoter luciferase, 24 h. inhibition, % at 12.5 µM. 330,000 compounds, 0.83% hits;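 active = mean inhibition across replicates of 60% or more, whatever share of single replicates reaches that level; inconclusive = some that reach 60%, reason not given; inactive = mean inhibition across replicates below 60%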
LMP1 NFkB inh: EBV LMP1-driven NF-kappaB luciferase reporter inhibitors, primary screen, cell-based, luminescence, single point. LMP1-induced NF-kappaB luciferase reporter cells. 350,000 compounds, 0.69% hits. inhibition, % at 12.5 µM; in the data active = inhibition above about 41%; inconclusive = no clear call, values can overlap the other calls;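 also: 0% = neutral control wells and 100% = reference inhibitor control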
MITF TRPM1 HTS: activators of MITF-driven TRPM1 promoter reporter, primary screen, cell-based, SK-MEL-5, luciferase, single point. 300,000 compounds, 0.75% hits. activation, % at 12.5 µM. SK-MEL-5 TRPM1-promoter luciferase, 24 h; % of positive control, neutral wells = 0;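 active = mean activation of at least 80% with every replicate also reaching 80%; inconclusive = mean reaches 80% but some replicate falls short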;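 also: 0% = neutral control wells and 100% = parthenolide positive control wells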
* = called active by the depositor; ? = inconclusive; / = no result given; ! = not confirmed by another sample.

SMILES | TWEAK Fn14 block | TROY NFkB inh | LGR2 antag | MITF TRPM1 inh | LMP1 NFkB inh | MITF TRPM1 HTS
CCOC(=O)C1CCN(C(=O)c2ccc3c(c2)NC(=O)/C(=C\c2cccc(C)c2)S3)CC1 | -11.6 | 50.0 | 3.1 | -2.6 | 5.2 | 2.0
CC(C(=O)N=Nc1c(O)[nH]c2ccccc12)n1cnc2ccccc2c1=O (stereo unspecified) | 6.4 | 23.4 | 16.7 | 18.9 | 61.3* | -15.4
CCc1ccc(OCC(=O)N/N=C/c2ccc(OS(=O)(=O)c3ccc(C)cc3)c(OC)c2)cc1 | -19.7 | -7.4 | -15.0 | 3.3 | 7.0 | -0.9
COc1cc(OC)c2c(-c3cccc(-c4ccc(C#N)cc4)c3)cc(=O)oc2c1 | 13.3 | 11.7 | 3.9 | 29.3 | 17.4 | -28.4
O=C(c1ccco1)N1CCN(c2ncnc3c(-c4ccc(Cl)cc4)nsc23)CC1 | 61.3* | 63.0* | / | 14.6 | 10.0 | -13.0
Cc1c(C(=O)Nc2ccc3c(c2)OCCO3)cnn1C | 91.3* | 73.5* | -14.6 | 3.7 | 31.2 | -6.1
COc1ccc(Nc2cc(C)nc3ccc(OC)cc23)cc1 | 0.4 | 8.7 | -0.4 | 4.4 | -8.0 | /
CCOc1ccc(CN(C)CC(=O)Nc2cc(C)c(C)cc2[N+](=O)[O-])cc1 | 44.4 | 67.4* | -4.7 | 4.5 | 1.1 | -0.1
COc1ccc(/C=N/Nc2cc(C)nc3ccccc23)cc1 | -25.8 | -4.3 | -7.2 | 78.0* | -0.6 | /
COc1cccc(S(=O)(=O)N2CC3(CN(C(=O)Nc4ccc(F)cc4)[C@@H](CO)c4[nH]c5cc(OC)ccc5c43)C2)c1 | / | / | 3.8 | / | / | /
CC(=O)c1cccc(NS(=O)(=O)c2ccc(N/C=C\C(=O)c3ccc(F)cc3)cc2)c1 | 0.4 | -11.5 | 20.9 | 9.5 | 1.3 | -5.5
CC(=O)Nc1ccc(OCC(O)CNC(C)C)cc1 (stereo unspecified) | 8.5 | -3.6 | -0.2 | 10.3 | 50.8* | -9.3
CCC(C)NC(=O)C1CCN(S(=O)(=O)c2cc([N+](=O)[O-])ccc2Cl)CC1 (stereo unspecified) | -9.0 | -11.2 | -5.3 | 11.9 | 4.7 | -8.9
COC(=O)C1=C(C)N(Cc2ccc(C(F)(F)F)cc2)C(=NCC2CC2)NC1c1cccc(Cl)c1 (stereo unspecified) | / | / | 56.8* | / | / | /
COc1cc2oc3ccccc3c(=O)c2cc1OC | -35.0 | -82.2 | / | -37.9 | -29.2 | 46.2
CCN(CC)C(=O)CSc1n[nH]c(=S)n1N | 84.0* | 7.2 | -3.6 | -10.7 | -5.3 | 8.5
O=C(C[C@H]1C[C@H]2c3cc(NC(=O)C4CCC4)ccc3O[C@H]2[C@@H](CO)O1)NCCN1CCCCC1 | / | / | 0.1 | / | / | /
CC(C)Cc1nnc(NC(=O)CC(=O)Nc2ccccc2C(=O)O)s1 | 50.8* | -5.1 | / | -2.5 | 6.4 | 3.5
NC(=S)N/N=C/c1ccccc1 | 9.2 | -4.4 | 10.3 | 7.9 | 3.1 | -6.8
CCNc1nc(-c2ccc(Cl)cc2)cs1 | -12.9 | -1.4 | / | -107.2 | -3.8 | 111.3*
O=C(CCNC(=O)c1ccccc1Cl)Nc1nc(-c2ccc(F)cc2)cs1 | 18.0 | 17.8 | 2.5 | 5.0 | 4.1 | -3.5
O=C(/C=C/c1ccc(O)c(O)c1)c1ccccc1O | 34.7 | -12.8 | -89.4 | -59.3 | 2.3 | 65.0
CCNC(=O)C[C@H]1CC[C@H]2[C@H](COc3ccc(NC(=O)c4ccc(F)c(F)c4)cc3C(=O)N2C)O1 | / | / | -6.0 | / | / | /
CC=Cc1ccc2n(c1=O)C[C@H]1[C@H](CO)[C@@H](C(=O)NCCc3ccccc3)N(CCC)[C@@H]21 (mixture of isomers) | / | / | -13.0 | / | / | /
Cn1ncc(Cl)c1C(=O)Nc1ccc2c(c1)OCO2 | 1.2 | -31.6 | 2.6 | -11.1 | -4.4 | 9.6
SMILES | TWEAK Fn14 block | TROY NFkB inh | LGR2 antag | MITF TRPM1 inh | LMP1 NFkB inh | MITF TRPM1 HTS
C[C@H](CO)N1C[C@H](C)[C@@H](CN(C)C(=O)Nc2cccc3ccccc23)OCc2cnnn2CCCC1=O | / | / | -3.7 | / | / | /
O=C(C[C@@H]1C[C@@H]2c3cc(NS(=O)(=O)c4ccc(F)cc4)ccc3O[C@@H]2[C@H](CO)O1)NCC(F)(F)F | / | / | 4.9 | / | / | /
CCCCCSc1nc2c(c(=O)[nH]c(=O)n2C)n1CC | -7.4 | -1.7 | 9.4 | -12.3 | 81.8* | 13.2
CC(=O)n1cc(C(C[N+](=O)[O-])SCCN)c2ccccc21 (stereo unspecified) | 11.3 | -8.4 | / | 86.5* | 21.9 | /
O=C(O)CSc1nnc(-c2ccc3c(c2)OCO3)o1 | 1.2 | 3.8 | 5.4 | -6.4 | 1.1 | 3.5
Cc1cc(C)n(-c2nc(NC(C)(C)C)nc(NC(C)(C)C)n2)n1 | -7.4 | 3.7 | / | 15.9 | -1.9 | -16.7
CNC(=O)C[C@H]1CC[C@@H]2[C@@H](COc3ccc(NC(=O)c4cscn4)cc3C(=O)N2C)O1 | / | / | 4.7 | / | / | /
Cc1ccc(C(=O)CSc2nnnn2C(C)C)c(C)c1 | 89.6* | 53.3* | / | 3.1 | 45.9* | -2.0
Cn1cnc2nc(Cl)nc(Cl)c21 | 54.3* | 18.1 | 2.1 | 18.2 | 16.6 | -15.6
N#C/C(=N\Nc1ccc(S(=O)(=O)N2CCCCC2)cc1)C(N)=S | 50.2* | 38.0 | 8.8 | -14.5 | 4.2 | 14.6
CN1CCN(c2ccc(NC(=S)NC(=O)c3cccc4c(Br)cccc34)cc2)CC1 | -40.2 | -16.3 | -8.7 | -8.0 | 0.2 | 7.1
Cc1ccc(S(=O)(=O)NCC[C@H]2CC[C@H](NC(=O)Nc3ccccc3F)[C@@H](CO)O2)cc1 | / | / | 4.8 | / | / | /
O=C1/C(=C/c2cccnc2)SC(=S)N1c1ccc(O)cc1 | 59.7* | 28.8 | 48.1 | 9.2 | -0.9 | -10.7
COC(=O)C1C(=O)c2c([nH]c(C(=O)OC3CCCC3C)c2C)CC1C (stereo unspecified) | -22.0 | 15.5 | -88.5 | -94.6 | -49.6 | 98.7*
CC1CCCC(NC(=O)COC(=O)CCC(=O)c2cccs2)C1C (stereo unspecified) | -1.6 | -13.6 | 11.0 | 6.1 | 56.8* | -8.2
CCN1/C(=C/C(C)=C/c2sc3ccccc3[n+]2CC)Sc2ccccc21 | 82.4* | 33.4 | 109.6*! | 103.2* | -10.4 | -103.0
Cc1ccc(C)c(CNC(=O)Nc2ccccc2)c1 | -12.4 | -38.6 | -16.9 | -87.8 | -29.3 | 85.9*
COCC(=O)N(C)C[C@@H]1Oc2cc(-c3ccc(C#N)cc3)ccc2S(=O)(=O)N([C@H](C)CO)C[C@@H]1C | / | / | -10.4 | / | / | /
